Screens as filed in PubChem.
The list is not random: actives were taken first. Their share in the collection is about 1.1%.
HTR5A ag – HTR5A agonism, opioid heterodimer counter-screen; HTR5A agonist assay, luminescence, cell-based; activation, % at 9.3 µM; 340,000 tested, 0.61% active; AID 504692; in the data active means activation mostly above about 9.5%, no sharp cut-off; inactive means mostly below about 7.6%
MOR-DOR ag-1 – agonists of human mu-delta opioid receptor heterodimerization. 340,000 tested, 0.3% active. P35372+P41143. cells, OPRM1-OPRD1 heterodimerization, luminescence. activation, % at 9.3 µM
Target sequence (P35372 whole entry, looked up): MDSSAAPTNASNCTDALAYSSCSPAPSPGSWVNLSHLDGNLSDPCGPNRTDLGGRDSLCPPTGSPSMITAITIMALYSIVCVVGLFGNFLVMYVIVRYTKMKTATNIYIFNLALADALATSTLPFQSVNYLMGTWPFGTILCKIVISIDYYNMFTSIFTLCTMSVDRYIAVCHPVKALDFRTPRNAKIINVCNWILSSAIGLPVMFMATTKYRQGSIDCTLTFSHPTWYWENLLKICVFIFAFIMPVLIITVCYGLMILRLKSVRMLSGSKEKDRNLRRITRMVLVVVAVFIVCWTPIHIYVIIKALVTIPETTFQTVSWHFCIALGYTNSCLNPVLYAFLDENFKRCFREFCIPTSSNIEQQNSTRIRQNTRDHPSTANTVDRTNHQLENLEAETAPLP
Target sequence (P41143 whole entry, looked up): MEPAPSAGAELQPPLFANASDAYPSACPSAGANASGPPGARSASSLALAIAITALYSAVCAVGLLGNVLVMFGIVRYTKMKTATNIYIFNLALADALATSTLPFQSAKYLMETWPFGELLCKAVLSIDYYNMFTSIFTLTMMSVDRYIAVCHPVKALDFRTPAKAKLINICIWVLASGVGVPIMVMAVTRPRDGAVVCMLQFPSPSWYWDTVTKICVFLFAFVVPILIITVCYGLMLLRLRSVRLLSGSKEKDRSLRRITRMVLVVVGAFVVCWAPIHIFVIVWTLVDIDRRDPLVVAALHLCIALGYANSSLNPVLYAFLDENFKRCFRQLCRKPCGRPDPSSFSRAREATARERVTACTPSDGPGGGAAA
OPRM1-OPRD1 inv – mu-delta opioid heterodimer inverse agonism; inhibition, % at 9.3 µM; 340,000 tested, 0.21% active; AID 504357; cell-based MOR-DOR heterodimer luminescence; P35372+P41143; in the data active means inhibition above about 22%, passing the limit was not always enough
HTR5A inv ag – counter-screen for OPRM1-OPRD1 inverse agonists: human HTR5A inverse agonism; inhibition, % at 9.3 µM; 340,000 tested, 0.083% active; P47898; HTR5A cell line, luminescence; in the data active means inhibition mostly above about 23%, no sharp cut-off; inactive means mostly below about 18%
MOR-DOR ag-2 – opioid heterodimer agonism, HTR5A counter-screen | U2OS counter-screen cells, complementation luminescence, 3 h | shares compounds with HTR5A ag | 800 tested, 13% active | AID 504913 | activation, % at 9.3 µM
HTR5A ag conf – confirmation of human HTR5A agonists | shares compounds with HTR5A ag | activation, % at 9.3 µM | 800 tested, 17% active | HTR5A agonist cell assay, luminescence; in the data active means activation above about 17%
Numbers stand for hits; n = inactive; x = not tested or not shown. Unless noted, no stated cut-off is given here; in the data, active means activation above about 18%; inactive means the rest.

SMILES	HTR5A ag	MOR-DOR ag-1	OPRM1-OPRD1 inv	HTR5A inv ag	MOR-DOR ag-2	HTR5A ag conf
CC(C)(C)OC(=O)N1CCC(NC(=O)c2ncn(Cc3ccccc3)c2C(=O)NC2CCN(C(=O)OC(C)(C)C)CC2)CC1	14.8	n	n	n	n	n
COc1ccc(CNC(=O)c2ccc3nccnc3c2)cc1	19	n	n	n	n	n
Cc1ccccc1-n1c(SCc2cc(=O)n3ccccc3n2)nc2[nH]ncc2c1=O	n	n	n	n	x	x
CCSc1ccccc1C(=O)Nc1ccc(S(=O)(=O)NC(C)=O)cc1	n	n	n	n	x	x
C=C1C(=O)OC2C1CCC(C)C1C=CC(=O)C12C (configuration not stated)	n	n	n	n	x	x
COc1cccc(N2CCN(Cc3ccco3)CC2)c1	15.3	n	n	n	n	n
CCCc1nnc(NC(=O)c2c(O)c3c([nH]c2=O)CCCC3)s1	15.6	n	n	n	n	n
CC[C@]12c3[nH]c4cc(-c5ccco5)ccc4c3CCN1C(=O)[C@@H](CC(=O)NCC13CC4CC(CC(C4)C1)C3)C[C@@H]2C(=O)N1CCN(C(=O)C2CC2)CC1	n	n	n	n	x	x
CCOc1nc(CC(C)C)c2c(c1C#N)CC(C)(C)OC2	16	n	n	n	n	n
CCN(CC)CCCNC(=S)N1CCN(c2nc3ccccc3n2CC)CC1	19.2	n	n	n	n	45.6
O=C(OCC(=O)N1CCc2ccccc21)[C@@H]1CC(O)CN1S(=O)(=O)c1ccccc1[N+](=O)[O-] (some centres not stated)	n	n	n	n	x	x
Cc1nc2cc(NC(=O)N3c4ccccc4CC3C)ccc2n1C (configuration not stated)	22	n	n	n	n	24
O=S(=O)(c1ccc2c(c1)C(=NO)c1cc(S(=O)(=O)N3CCCCC3)ccc1-2)N1CCCCC1	n	n	n	n	x	x
CCOC(=O)C1(CCOc2ccccc2)CCN(Cc2ccc(O)cc2)CC1	n	n	n	n	x	x
Cc1ccc(S(=O)(=O)N(C)c2ccc(C(=O)N(CC(C)C)C3CCS(=O)(=O)C3)cc2)cc1 (configuration not stated)	n	n	n	n	x	x
COc1cc2c(cc1NC(=O)CN1CCN(S(=O)(=O)c3ccc(C)cc3)CC1)oc1ccccc12	15	n	n	n	218	n
COC(=O)c1ccc(NC(=O)COc2cccc3c2OC(C)(C)C3)cc1	40	n	n	n	n	44
Cc1ccc(C(=O)N(C)CCOc2ccccc2)cc1S(=O)(=O)N1CCCCC1	n	n	n	n	x	x
